# Source: PubChem BioAssay (Tox21)
# Several values for one entry are separate records, joined by “and”; a condition that tells them apart may be missing. Identical values can stand only once. Unmarked numbers belong to inactive results. Results filed as inconclusive are left out. Entries that show only a call come without a potency. Activity calls are given as the source filed them. The call rests on the fitted dose curve.
# Experiments:
# [1] = target: Acetylcholinesterase (Homo sapiens) (UniProt P22303); experiment: Acetylcholinesterase (AChE) small molecule antagonists: colormetric cell-based qHTS assay (AID 1347395); further: nearly all actives have a fitted effect of over 30% in size; further: potency means the concentration at half of the fitted maximal effect
# Sequence of Acetylcholinesterase (Homo sapiens) (P22303 whole entry, looked up): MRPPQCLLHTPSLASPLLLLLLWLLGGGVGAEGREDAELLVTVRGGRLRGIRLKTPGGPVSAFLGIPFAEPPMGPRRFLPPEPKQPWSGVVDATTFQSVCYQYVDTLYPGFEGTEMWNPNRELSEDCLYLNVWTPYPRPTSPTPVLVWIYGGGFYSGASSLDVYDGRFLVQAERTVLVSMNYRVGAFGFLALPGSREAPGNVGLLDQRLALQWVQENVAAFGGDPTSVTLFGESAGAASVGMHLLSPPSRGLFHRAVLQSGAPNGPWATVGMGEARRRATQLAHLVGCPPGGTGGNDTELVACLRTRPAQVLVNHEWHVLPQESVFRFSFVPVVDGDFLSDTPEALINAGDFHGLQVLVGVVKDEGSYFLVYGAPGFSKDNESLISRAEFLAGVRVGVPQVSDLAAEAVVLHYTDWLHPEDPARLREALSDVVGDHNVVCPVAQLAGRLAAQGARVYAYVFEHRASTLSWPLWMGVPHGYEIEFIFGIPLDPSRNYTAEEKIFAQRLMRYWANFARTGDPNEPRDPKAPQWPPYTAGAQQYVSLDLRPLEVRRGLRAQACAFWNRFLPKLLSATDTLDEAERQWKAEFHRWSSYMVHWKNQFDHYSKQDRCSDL
# Summary of the method: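 Endogenous AChE of human neuroblastoma SH-SY5Y cells was measured with an Ellman-type DTNB/acetylthiocholine mix. Compound pretreatment lasted 30 min at 37 C; substrate reaction ran 90 min at 37 C.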
# [2] = target: Acetylcholinesterase (Homo sapiens) (UniProt P22303); experiment: Acetylcholinesterase (AChE) small molecule antagonists: enzyme-based qHTS assay (AID 1347397); conditions: Potency: AChE enzyme activity inhibition; outcome: AChE enzyme activity inhibition; further: nearly all actives have a fitted effect of over 55% in size
# Summary of the method: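 Absorbance-based detection of thiocholine with DTNB served as the read-out. Recombinant human AChE was exposed to compound for 30 min at RT before a 10 min RT incubation with acetylthiocholine.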
# [3] = target: Acetylcholinesterase (Homo sapiens) (UniProt P22303); experiment: Acetylcholinesterase (AChE) small molecule antagonists: fluorescence cell-based qHTS assay (AID 1347398); conditions: Potency: AChE activity; outcome: AChE activity; further: nearly all actives have a fitted effect of over 50% in size
# Summary of the method: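 Fluorimetric cell-based assay: intact SH-SY5Y cells, 30 min compound preincubation at 37 C, acetylthiocholine substrate with thiol probe Thiolite Green, 40 min RT development, fluorescence 490/520 nm.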
# [4] = target: Acetylcholinesterase (Homo sapiens) (UniProt P22303); experiment: Acetylcholinesterase (AChE) small molecule antagonists: enzyme-based qHTS assay with human liver microsomes (AID 1347399); conditions: Potency: qHTS inhibition; outcome: qHTS inhibition; further: nearly all actives have a fitted effect of over 60% in size
# Summary of the method: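 Recombinant human AChE (50 mU/mL in the enzyme mix) and human liver microsomes (0.25 mg/mL final) were preincubated with compound and NADPH (0.25 mg/mL final) for 30 min at 37 C. Acetylthiocholine/DTNB was then added; thiocholine was read colorimetrically after 10 min at room temperature.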
SMILES,Potency [1],Potency [2],Potency [3],Potency [4],"activity, negative = inhibition [1]","activity change, negative = inhibition [2]","activity change, negative = inhibition [3]","activity change, negative = inhibition [4]"
CC(C)(CO)COC(=O)C(C)(C)CO,inactive,inactive,inactive,inactive,–,–,–,–
O=C1NC(=O)[C@@]2(CCOc3ccc(F)cc32)N1,inactive,inactive,inactive,inactive,–,–,–,–
C=C1C(C)(C)[C@@]2(Cl)C(Cl)[C@]1(Cl)C(Cl)(Cl)C2(Cl)Cl (stereo not given in full),inactive,inactive,inactive,inactive,–,–,–,–
CN(C)N=Nc1ccccc1,inactive,inactive,inactive,inactive,–,–,–,–
CCCCOCCOCCOCCOCCO,inactive,inactive,inactive,inactive,–,–,–,–
C[C@H]1C[C@H]2[C@@H]3CCC4=CC(=O)C=C[C@]4(C)[C@H]3C(=O)C[C@]2(C)[C@@]1(O)C(=O)CO,inactive,inactive,inactive,inactive,–,–,–,–
COC(=O)c1ccc(C(=O)OC)c(C(=O)OC)c1,inactive,inactive,inactive,inactive,–,–,–,–
CC(C)(C)NCC(O)c1cc(O)cc(O)c1 (stereo not given),inactive,inactive,inactive,inactive,–,–,–,–
CCCCCCC(C)O (stereo not given),inactive,inactive,inactive,inactive,–,–,–,–
CCCCCCCC/C=C\CCCCCCCC(=O)NCc1ccc(O)c(OC)c1,inactive,inactive,inactive,inactive,–,–,–,–
O=C(O)c1cc(Br)c(O)c(Br)c1,inactive,inactive,inactive,inactive,–,–,–,–
CN(C)CCCNCCC#N,inactive,inactive,inactive,inactive,–,–,–,–
O=C1NCCN1,inactive,inactive,inactive,inactive,–,–,–,–
CCCCCCCC(C)=O,inactive,inactive,inactive,inactive,–,–,–,–
C=C(C)C(=O)OCCOC(=O)C(=C)C,inactive,inactive,inactive,inactive,–,–,–,–
NC(=O)NC(N)=O,inactive,inactive,inactive,inactive,–,–,–,–
Nc1ccc(Nc2ccccc2)cc1,inactive,inactive,inactive,inactive,–,–,–,–
OCC(O)[C@@H](O)[C@H](O)[C@H](O)CO[C@H]1O[C@H](CO)[C@@H](O)[C@H](O)[C@H]1O (stereo not given in full),inactive,inactive,inactive,inactive,–,–,–,–
NC(=O)c1ccc([N+](=O)[O-])cc1Cl,inactive,inactive,inactive,inactive,–,–,–,–
CC(C)c1cc(C(C)C)cc(C(C)C)c1,inactive,inactive,inactive,inactive,–,–,–,–

SMILES,Potency [1],Potency [2],Potency [3],Potency [4],"activity, negative = inhibition [1]","activity change, negative = inhibition [2]","activity change, negative = inhibition [3]","activity change, negative = inhibition [4]"
CCCCCCC1CCCC(=O)O1 (stereo not given),inactive,inactive,inactive,inactive,–,–,–,–
CCc1ncc(C)[nH]1,inactive,inactive,inactive,inactive,–,–,–,–
N=c1ccn2c(n1)O[C@H]1[C@H](O)[C@@H](CO)O[C@H]12,inactive,inactive,inactive,inactive,–,–,–,–
CCCCCCCCCOC(=O)CCCCC(=O)OCCCCCCC,inactive,inactive,inactive,inactive,–,–,–,–
C=C(C)C(=O)OCC(O)CO (stereo not given),inactive,inactive,inactive,inactive,–,–,–,–
O=C(c1ccc(O)cc1O)c1ccc(O)cc1O,inactive,inactive,inactive,inactive,–,–,–,–
COc1cc(CNC(=O)CCCC/C=C/C(C)C)ccc1O,inactive,inactive,inactive,inactive,–,–,–,–
COc1nc(N)nc2nc[nH]c12,inactive,inactive,inactive,inactive,–,–,–,–
O=c1[nH]c(=O)n([C@H]2C[C@H](O)[C@@H](CO)O2)cc1F,inactive,inactive,inactive,inactive,–,–,–,–
C[Si](C)=O,–,–,–,–,-2.31% [at 10.5 µM],-1.81% [at 10.5 µM],0.274% [at 10.5 µM],-0.0165% [at 10.5 µM]
Nc1nc2ccc([N+](=O)[O-])cc2s1,inactive,inactive,inactive,inactive,–,–,–,–
CC(Oc1c(Cl)cccc1Cl)C1=NCCN1 (stereo not given),inactive,inactive,inactive,inactive,–,–,–,–
NC(=O)C1(N2CCCCC2)CCN(CCCC(=O)c2ccc(F)cc2)CC1,inactive,inactive,inactive,inactive,–,–,–,–
CC(=O)OCC=C(C)C,inactive,inactive,inactive,inactive,–,–,–,–
O=C(CCCCC(=O)Nc1c(I)cc(I)c(C(=O)O)c1I)Nc1c(I)cc(I)c(C(=O)O)c1I,inactive,inactive,inactive,inactive,–,–,–,–
CCOc1cccc(-n2cc(C(=O)N3CCN(c4cc(C(=O)O)c5ccccc5c4)CC3)nc2-c2ccc(C)cc2)c1,inactive,inactive,inactive,inactive,–,–,–,–
O=C(O)c1ccccc1S,inactive,inactive,inactive,inactive,–,–,–,–
O=C(c1ccccc1)c1cccc(O)c1,inactive,inactive,inactive,inactive,–,–,–,–
O=Cc1ccccc1Cl,inactive,inactive,inactive,inactive,–,–,–,–
CCC(C)(CCCC(C)C)OC(C)=O (stereo not given),inactive,inactive,inactive,inactive,–,–,–,–

SMILES,Potency [1],Potency [2],Potency [3],Potency [4],"activity, negative = inhibition [1]","activity change, negative = inhibition [2]","activity change, negative = inhibition [3]","activity change, negative = inhibition [4]"
Cc1cc2nc3c(=O)[nH]c(=O)nc-3n(C[C@H](O)[C@H](O)[C@H](O)CO)c2cc1C,35.2 µM (active) and 33 µM (active),inactive,inactive,inactive,–,–,–,–
CN1CCN(C2=Nc3cc(F)ccc3Cc3ccccc32)CC1,inactive,inactive,inactive,inactive,–,–,–,–
CC(CC(=O)O)CC(C)(C)C (stereo not given),inactive,inactive,inactive,inactive,–,–,–,–
CNCC[C@@H](Oc1ccccc1C)c1ccccc1,inactive,inactive,inactive,inactive,–,–,–,–
CC(CO)c1ccccc1 (stereo not given),inactive,inactive,inactive,inactive,–,–,–,–
CO[C@@]1(NC(=O)C(C(=O)O)c2ccc(O)cc2)C(=O)N2C(C(=O)O)=C(CSc3nnnn3C)CO[C@@H]21 (stereo not given in full),inactive,inactive,inactive,inactive,–,–,–,–
CC(C)=CCC/C(C)=C/C(=O)O,inactive,inactive,inactive,inactive,–,–,–,–
CCCCCCCCS(=O)(=O)Cl,inactive,inactive,inactive,inactive,–,–,–,–
CSc1ccc(Cl)cc1,inactive,inactive,inactive,inactive,–,–,–,–
CCCCOC(=O)CC(CC(=O)OCCCC)(OC(C)=O)C(=O)OCCCC,inactive,inactive,inactive,inactive,–,–,–,–
Cc1cc2c(OCC(CNC(C)(C)C)OC(=O)c3ccccc3)cccc2[nH]1 (stereo not given),inactive,inactive,inactive,inactive,–,–,–,–
NNc1nc(-c2ccccc2)cs1,inactive,inactive,inactive,inactive,–,–,–,–
CC1(C)O[C@@H]2[C@@H](CO[C@@]3(COS(N)(=O)=O)OC(C)(C)O[C@@H]23)O1,inactive,inactive,inactive,inactive,–,–,–,–
O=C=Nc1ccc(Cc2ccc(N=C=O)cc2)cc1,inactive,inactive,inactive,inactive,–,–,–,–
COC(=O)c1cc(Cl)c(NC(C)=O)cc1OC,27.5 µM (active),inactive,inactive,inactive,–,–,–,–
O=Cc1cccc([N+](=O)[O-])c1,inactive,inactive,inactive,inactive,–,–,–,–
C#CC1(O)CC[C@H]2[C@@H]3CCC4=CCCC[C@@H]4[C@H]3CC[C@@]21C (stereo not given in full),inactive,inactive,inactive,inactive,–,–,–,–
CC[N+](CC)(CC(=O)Nc1c(C)cccc1C)Cc1ccccc1,inactive,inactive,inactive,inactive,–,–,–,–
CCOC(=O)c1cccnc1,inactive,inactive,inactive,inactive,–,–,–,–
COC(=O)Nc1nc2ccc(Sc3ccccc3)cc2[nH]1,inactive,inactive,inactive,inactive,–,–,–,–
